About 83,000 compounds went through this panel and 20% of them were active in at least one assay; those are over-represented in the sample as a whole.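 Assay: single dose, 48 h. Readout: percent growth (0 = no net growth; negative = cell death). Active: <10.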 Calls of active or inactive are those of the source.
How the values were obtained:
Test in all cases: NCI-60 one-dose screen, 48 h (100 = growth as untreated, 0 = no growth, -100 = all killed)
Settings in all cases: 10 µM unless noted
HCT-15 colon = test system: HCT-15 colon
HT29 colon = test system: HT29 colon
SNB-75 CNS = test system: SNB-75 CNS
SNB-19 CNS = test system: SNB-19 CNS
U251 CNS = test system: U251 CNS
PC-3 prostate = test system: PC-3 prostate
SK-MEL-5 melanoma = test system: SK-MEL-5 melanoma
UACC-62 melanoma = test system: UACC-62 melanoma
LOX IMVI melanoma = test system: LOX IMVI melanoma
SK-MEL-28 melanoma = test system: SK-MEL-28 melanoma
SK-MEL-2 melanoma = test system: SK-MEL-2 melanoma
EKVX NSCLC = test system: EKVX NSCLC
SN12C renal = test system: SN12C renal
UO-31 renal = test system: UO-31 renal
TK-10 renal = test system: TK-10 renal
ACHN renal = test system: ACHN renal
CAKI-1 renal = test system: CAKI-1 renal
A498 renal = test system: A498 renal
CCRF-CEM leukemia = test system: CCRF-CEM leukemia
MOLT-4 leukemia = test system: MOLT-4 leukemia

Measured: growth

CC(C)(CO)N(CCO)CCO
inactive: HCT-15 colon 99.7% | HT29 colon 98.6% | SNB-75 CNS 102% | SNB-19 CNS 103% | U251 CNS 91.4% | PC-3 prostate 91.4% | SK-MEL-5 melanoma 97.1% | UACC-62 melanoma 101% | LOX IMVI melanoma 100% | SK-MEL-28 melanoma 103% | SK-MEL-2 melanoma 100% | EKVX NSCLC 116% | SN12C renal 99.1% | UO-31 renal 87.4% | TK-10 renal 95.5% | ACHN renal 97.1% | CAKI-1 renal 100% | A498 renal 111% | CCRF-CEM leukemia 92.8% | MOLT-4 leukemia 104%

Cc1cc2nc(-c3c(-c4ccc(F)cc4)nc4sccn34)[nH]c2cc1C
inactive: HCT-15 colon 93% | HT29 colon 96.3% | SNB-75 CNS 105% | SNB-19 CNS 96.1% | U251 CNS 95.4% | PC-3 prostate 90.5% | SK-MEL-5 melanoma 86.3% | UACC-62 melanoma 89% | LOX IMVI melanoma 88.8% | SK-MEL-28 melanoma 95.2% | SK-MEL-2 melanoma 100% | EKVX NSCLC 103% | SN12C renal 98.6% | UO-31 renal 78.6% | TK-10 renal 86% | ACHN renal 93.6% | CAKI-1 renal 89.9% | A498 renal 89.2% | CCRF-CEM leukemia 90.1% | MOLT-4 leukemia 83.4%

CN(Cc1cnc2nc(N)nc(N)c2n1)c1c(Cl)cc(C(=O)NC(CCC(=O)O)C(=O)O)cc1Cl (stereo not given)
active: CAKI-1 renal -20%
inactive: HCT-15 colon 28% | HT29 colon 30.4% | SNB-75 CNS 63.9% | SNB-19 CNS 31.7% | U251 CNS 33.4% | PC-3 prostate 22.5% | SK-MEL-5 melanoma 21.3% | UACC-62 melanoma 16.4% | LOX IMVI melanoma 13.8% | SK-MEL-28 melanoma 63.3% | SK-MEL-2 melanoma 59.8% | EKVX NSCLC 42.4% | SN12C renal 26.3% | UO-31 renal 11.5% | TK-10 renal 36% | ACHN renal 29% | A498 renal 47.7% | CCRF-CEM leukemia 34.8% | MOLT-4 leukemia 25.8%

C=C1C(=O)O[C@H]2[C@H]1CC/C(COC(=O)NCc1ccc(Cn3c(=O)sn(-c4ccc(OC)cc4)c3=O)cc1)=C\CC[C@@]1(C)O[C@@H]21
inactive: SNB-75 CNS 96% | SNB-19 CNS 94.8% | U251 CNS 77.7% | PC-3 prostate 70.3% | SK-MEL-5 melanoma 97.9% | UACC-62 melanoma 60.7% | LOX IMVI melanoma 25% | SK-MEL-28 melanoma 71% | SK-MEL-2 melanoma 68.1% | EKVX NSCLC 97.1% | SN12C renal 65.2% | CAKI-1 renal 55.9% | A498 renal 89.2%
active: HCT-15 colon 4.27% | HT29 colon -15.5% | UO-31 renal -14.6% | TK-10 renal 1.08% | ACHN renal -8.56% | CCRF-CEM leukemia -34.7% | MOLT-4 leukemia -12.2%

COc1ccc(C2=NN(C(C)=O)C(c3ccc(Oc4ccnc5cc(Cl)ccc45)c(OC)c3)C2)cc1 (stereo not given)
inactive: HCT-15 colon 90.6% | HT29 colon 15.1% | SNB-75 CNS 16.1% | SNB-19 CNS 73.1% | U251 CNS 45.7% | PC-3 prostate 56% | SK-MEL-5 melanoma 65.8% | UACC-62 melanoma 54.7% | LOX IMVI melanoma 53.2% | SK-MEL-28 melanoma 35.8% | SK-MEL-2 melanoma 42.4% | EKVX NSCLC 62% | SN12C renal 68.7% | UO-31 renal 70% | TK-10 renal 36.6% | ACHN renal 22.9% | CAKI-1 renal 47.9% | A498 renal 66.3% | CCRF-CEM leukemia 85.7% | MOLT-4 leukemia 78.9%

COc1cc(/C=C\c2cc(/C=C\c3ccc(O)c(OC)c3)n(C(=O)CNc3ccc(Cl)cc3)n2)ccc1O
inactive: HCT-15 colon 11.3% | HT29 colon 15.8% | SNB-75 CNS 25.5% | SNB-19 CNS 45.6% | U251 CNS 16.1% | PC-3 prostate 33.9% | SK-MEL-5 melanoma 15.9% | UACC-62 melanoma 10.9% | LOX IMVI melanoma 11.2% | SK-MEL-28 melanoma 49.5% | EKVX NSCLC 42.2% | SN12C renal 22.5% | UO-31 renal 15.9% | TK-10 renal 47.2% | ACHN renal 23.6% | CAKI-1 renal 29.3% | A498 renal 44.5% | CCRF-CEM leukemia 10%
active: SK-MEL-2 melanoma 9.05% | MOLT-4 leukemia 8.25%

COc1ccc(-c2cc(-c3ccc(OC)cc3)nc(NCCCNc3ccnc4cc(Cl)ccc34)n2)cc1
inactive: SNB-75 CNS 112% | SNB-19 CNS 93.3% | U251 CNS 70.7% | PC-3 prostate 61.5% | SK-MEL-5 melanoma 22.7% | UACC-62 melanoma 91.8% | SK-MEL-28 melanoma 37.5% | SK-MEL-2 melanoma 83.9% | EKVX NSCLC 80.4% | UO-31 renal 48.9% | TK-10 renal 127% | ACHN renal 96.2% | CAKI-1 renal 75.3% | A498 renal 23.2%
active: HCT-15 colon -77% | HT29 colon -59.6% | LOX IMVI melanoma -95% | SN12C renal -62.3% | CCRF-CEM leukemia 3.08% | MOLT-4 leukemia 1.68%

COc1cc(OC)cc(C2C(C#N)=C(N)Oc3c2ccc2ccc(O)cc32)c1 (stereo not given)
active: HCT-15 colon 4.56% | HT29 colon 7.81% | SK-MEL-5 melanoma -45.6% | LOX IMVI melanoma 0.698% | SN12C renal 9.97% | CCRF-CEM leukemia 7.39% | MOLT-4 leukemia 7.26%
inactive: SNB-75 CNS 72% | SNB-19 CNS 26.9% | U251 CNS 12.8% | PC-3 prostate 17.6% | UACC-62 melanoma 28.9% | SK-MEL-28 melanoma 48.6% | SK-MEL-2 melanoma 21.3% | EKVX NSCLC 32.9% | UO-31 renal 18.7% | TK-10 renal 48.3% | ACHN renal 15.8% | CAKI-1 renal 21.1% | A498 renal 32.1%

CC(C)c1ccc(C(=O)Nc2sc3cc(O)ccc3c2C#N)cc1
inactive: HCT-15 colon 18.9% | HT29 colon 57.8% | SNB-75 CNS 22.6% | SNB-19 CNS 36% | U251 CNS 29.2% | PC-3 prostate 58.6% | SK-MEL-5 melanoma 22.3% | UACC-62 melanoma 18% | LOX IMVI melanoma 25.4% | SK-MEL-28 melanoma 52.4% | SK-MEL-2 melanoma 47.6% | EKVX NSCLC 52.9% | SN12C renal 34.2% | UO-31 renal 25.1% | TK-10 renal 63.4% | ACHN renal 47.3% | CAKI-1 renal 39.6% | CCRF-CEM leukemia 12.3% | MOLT-4 leukemia 18.3%
active: A498 renal -0.765%

Cn1cc(-c2csc(-c3cn(C(=O)OC(C)(C)C)c4ccccc34)n2)c2ccnc(Cl)c21
inactive: HCT-15 colon 39.1% | HT29 colon 35.4% | SNB-75 CNS 46.8% | SNB-19 CNS 89.1% | U251 CNS 34.1% | PC-3 prostate 40.5% | SK-MEL-5 melanoma 81.4% | UACC-62 melanoma 78.2% | LOX IMVI melanoma 52.8% | SK-MEL-28 melanoma 81.2% | SK-MEL-2 melanoma 96.5% | EKVX NSCLC 62.8% | SN12C renal 55.1% | UO-31 renal 58.4% | TK-10 renal 52.8% | ACHN renal 32.7% | CAKI-1 renal 80% | A498 renal 88.4% | CCRF-CEM leukemia 61.7% | MOLT-4 leukemia 66.8%

C#CCOc1cccc(-c2ncc3cc(NC(=O)CCl)ccc3n2)c1
active: HCT-15 colon -29.6% | HT29 colon -67.6% | SNB-19 CNS 2.89% | U251 CNS -95.7% | SK-MEL-5 melanoma -65.2% | UACC-62 melanoma -6.06% | LOX IMVI melanoma -50.4% | EKVX NSCLC -1.1% | SN12C renal -42.5% | ACHN renal -87.2% | CAKI-1 renal -27.3% | CCRF-CEM leukemia -16.8% | MOLT-4 leukemia 0.493%
inactive: SNB-75 CNS 24.4% | PC-3 prostate 11.7% | SK-MEL-28 melanoma 53.9% | SK-MEL-2 melanoma 22.7% | UO-31 renal 50.9% | TK-10 renal 78.9% | A498 renal 88.1%

CCCCSCC(=O)c1ccccc1
inactive: HCT-15 colon 104% | HT29 colon 92.2% | SNB-75 CNS 82.3% | SNB-19 CNS 98.1% | U251 CNS 97.3% | PC-3 prostate 81.5% | SK-MEL-5 melanoma 102% | UACC-62 melanoma 102% | LOX IMVI melanoma 101% | SK-MEL-28 melanoma 108% | SK-MEL-2 melanoma 85.2% | EKVX NSCLC 99% | SN12C renal 103% | UO-31 renal 85% | TK-10 renal 86.1% | ACHN renal 101% | CAKI-1 renal 94.4% | A498 renal 106% | CCRF-CEM leukemia 91.9% | MOLT-4 leukemia 92.9%

Cn1cccc1/C=C1\C(=O)Nc2ccccc21
inactive: HCT-15 colon 50.9% | HT29 colon 103% | SNB-75 CNS 90.3% | SNB-19 CNS 90.4% | U251 CNS 97.7% | PC-3 prostate 94.2% | SK-MEL-5 melanoma 56.6% | UACC-62 melanoma 90.6% | LOX IMVI melanoma 87.2% | SK-MEL-28 melanoma 112% | SK-MEL-2 melanoma 114% | EKVX NSCLC 34.4% | SN12C renal 94% | UO-31 renal 62.9% | TK-10 renal 72.2% | ACHN renal 98.2% | CAKI-1 renal 86% | A498 renal 125% | CCRF-CEM leukemia 104% | MOLT-4 leukemia 97.7%

COc1ccc(C(c2cc(OC)c(OC)c(OC)c2)N2CCCC2)cc1 (stereo not given)
inactive: HCT-15 colon 52.7% | HT29 colon 40.6% | SNB-75 CNS 84.1% | SNB-19 CNS 90.5% | U251 CNS 77.8% | PC-3 prostate 63.9% | SK-MEL-5 melanoma 65.2% | UACC-62 melanoma 57.4% | LOX IMVI melanoma 73% | SK-MEL-28 melanoma 80.1% | SK-MEL-2 melanoma 55.7% | EKVX NSCLC 87.8% | SN12C renal 108% | UO-31 renal 75.1% | TK-10 renal 88.3% | ACHN renal 103% | CAKI-1 renal 77.5% | A498 renal 31.2% | CCRF-CEM leukemia 71.2% | MOLT-4 leukemia 78.1%

CC(C)[C@@]12C[C@@H](OC(=O)COC(=O)c3ccccc3)[C@@](C)(O1)[C@@H]1CC[C@@H](C)[C@H]1[C@@H]2OC(=O)/C=C/c1ccccc1
inactive: HCT-15 colon 92.5% | HT29 colon 89.9% | SNB-75 CNS 72.6% | SNB-19 CNS 84.5% | U251 CNS 84% | PC-3 prostate 74.2% | SK-MEL-5 melanoma 90.7% | UACC-62 melanoma 83.2% | LOX IMVI melanoma 89.1% | SK-MEL-28 melanoma 107% | SK-MEL-2 melanoma 103% | EKVX NSCLC 81.8% | SN12C renal 31% | TK-10 renal 88.9% | CCRF-CEM leukemia 87% | MOLT-4 leukemia 80.8%
active: UO-31 renal -78.1% | ACHN renal -13.4% | CAKI-1 renal 5.14% | A498 renal -76.6%
